We go through 40 compounds from PubChem BioAssay (EPA / NIEHS).

Results filed as inconclusive are left out. Calls of active or inactive are those of the source. The calls were made as follows: active = hit-call score of the fitted dose curve at least 0.9, where 1 is the maximum; inconclusive = response in the unintended direction; inactive = score below 0.9.

The term AC50 denotes the midpoint of the concentration-response curve, whichever way the signal moves.

The nature of the test: Tanguay_ZF_120hpf_PIG_legacy: (Legacy) Oregon State University Tanguay Lab 120 Hour Post-fertilization zebrafish Assay for Pigmentation Malformation (AID 2283650).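 Also: dechorionated Tropical 5D zebrafish embryos exposed singly from 6 to 120 hpf.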 The procedure: Tanguay_ZF_120hpf_legacy is a whole embryo, multiplexed endpoint assay using zebrafish larvae exposed for 120 hours post fertilization on a 96-well plate.Tanguay_ZF_120hpf_PIG_legacy is one of one assay component(s) measured or calculated from the Tanguay_ZF_120hpf_legacy assay. It is designed to make measurements of zebrafish development as detected with brightfield microscopy of developing zebrafish embryos.Data from the assay component Tanguay_ZF_120hpf_PIG_legacy was analyzed into 1 assay endpoints. This assay endpoint, Tanguay_ZF_120hpf_PIG_legacy, was analyzed in the positive analysis fitting direction relative to DMSO as the negative control and baseline of activity. Using a type of morphology reporter, gain-of-signal activity can be used to understand changes in developmentals as they relate to the whole embryo. To generalize the intended target to other relatable targets, this assay endpoint is annotated to the zebrafish development intended target family, where the subfamily is embryonic pigmentation.
Zebrafish husbandry: Tropical 5D wild-type adult zebrafish were housed in at an approximate density of 1000 per 100 gallon tank at the Sinnhuber Aquatic Research Laboratory, Oregon State University, Corvallis, OR. Each tank was kept at standard laboratory conditions of 28C on a 14-h light/10-h dark photoperiod in fish water consisting of reverse osmosis water supplemented with a commercially available salt (Instant Ocean). Spawning funnels were placed into the tanks the night prior, and embryos were collected and staged. To increase bioavailability, the chorion was enzymatically removed using pronase (63.6mg/ml, >/= 3.5U/mg, Sigma-Aldrich: P5147) at 4 hours post fertilization (hpf) using a custom automated dechorionator.Chemical exposures: Six hpf dechorionated embryos were placed 1 embryo per well in a 96-well plate prefilled with 90 ul of EM using automated embryo placement systems (AEPS). Ten microliters of each row of dilution plate 2 was added to 2 exposure plates. The final DMSO concentration used was 0.64% (vol/vol). Thirty-two embryos were also exposed to 5uM trimethyltin chloride (positive control). Plates were sealed to prevent evaporation and foil covered to reduce light exposure and kept in a 28C incubator. Embryos were statically exposed until 120 hpf. At 24 hpf, embryos were assessed for photomotor response using a custom photomotor response analysis tool (PRAT) and for developmental toxicity endpoints (MO24: mortality at 24 hpf, DP: developmental progression, SM: spontaneous movement, and NC: notochord distortion). At 120 hpf, locomotor activity was measured using Viewpoint Zebralab and assessed for 18 endpoints. Zebrafish acquisition and analysis program (ZAAP), a custom program designed to inventory, acquire, and manage zebrafish data, was used to collect developmental endpoints as either present or absent (i.e., binary responses were recorded). If mortality occurred for an embryo (at either 24 or 120 hpf), the non-mortality endpoints were not measured.
Take `CC(C)(c1cc(Br)c(O)c(Br)c1)c1cc(Br)c(O)c(Br)c1`: the compound was called inactive. On to `CCCCCc1ccc(N)cc1`, for which the compound was called inactive.

As for `O=C1O[C@H]([C@@H](O)CO)C(O)=C1O`, the result was inactive. Consider `OCCO`, for which the compound was called inactive.

On to `CCN(Cc1cccc(S(=O)(=O)O)c1)c1ccc(C(=C2C=CC(=[N+](CC)Cc3cccc(S(=O)(=O)O)c3)C=C2)c2ccccc2S(=O)(=O)[O-])cc1`, for which the compound was called inactive. Still for that read-out and setting: the entry for `CCCCCCCCOC(=O)c1cc(O)c(O)c(O)c1` is “inactive”. Still for that read-out and setting: then `CC[C@@H]1C[C@H](N(Cc2cc(C(F)(F)F)cc(C(F)(F)F)c2)C(C)=O)c2cc(C(F)(F)F)ccc2N1C(=O)OC(C)C`, with “inactive”. On the same count and under the same terms, then `Cc1c2ccccc2c(C)c2c1ccc1ccccc12`, with “inactive”. Regarding `NC(=O)c1nc(-c2cccc(-c3cc(F)ccc3OCC(F)(F)C(F)(F)F)c2)n[nH]1`, the AC50 is 26.7 µM (active). For `COc1ccc2cc(S(=O)(=O)N[C@H](CC(=O)N[C@H](Cc3ccc(CN4[C@H](C)CCC[C@@H]4C)cc3)C(=O)N(C)C(C)C)c3ccc4c(c3)OCO4)ccc2c1`, the compound was classed as inactive.

Turning to `Cc1oc2c(NC(=O)c3c(Cl)cccc3Cl)cccc2c1C(C)(C)O`, the compound was classed as inactive. On the same count and under the same terms, the entry for `COc1cc(C(=O)NC2CCN(C)CC2)ccc1Nc1ncc2c(n1)N(C1CCCC1)CC(F)(F)C(=O)N2C` is “inactive”. `O=C1c2ccccc2C(=O)N1CCc1noc(-c2ccc(CN3CCCCCC3)s2)n1`: the compound was classed as inactive.

As for `Cc1cn([C@H]2C[C@H](N=[N+]=[N-])[C@@H](CO)O2)c(=O)[nH]c1=O`, the compound was called inactive. The same measure, in the same setting: then `Oc1ccccc1`, with “inactive”. Take `CN1C(=O)N(c2ccccc2Br)Cc2cnc(Nc3ccc4c(c3)OCC(CO)O4)nc21` (stereo not given): the AC50 is 49.7 µM (active). `Cc1cc(F)ccc1-c1cc(N2CC[C@@H](O)[C@H]2CO)ncc1N(C)C(=O)C(C)(C)c1cc(C(F)(F)F)cc(C(F)(F)F)c1`: the compound was classed as inactive. The same measure, in the same setting: then `C[C@]12CC[C@@H]3c4ccc(O)cc4CC[C@H]3[C@@H]1CCC2=O`, with “inactive”; and `c1ccc2n[nH]nc2c1`, with “inactive”. Still for that read-out and setting: then `CCCCCCCCOc1ccc(C(=O)c2ccccc2)c(O)c1`, with “inactive”; and `CC1=CC(=O)/C(=C(/C)O)C(=O)O1`, with “inactive”. Take `CCO[Si](CCCNC(N)=O)(OCC)OCC`: the compound was classed as inactive. `CC1(C)NC(=O)N(c2ccc([N+](=O)[O-])c(C(F)(F)F)c2)C1=O`: the result was inactive. Still for that read-out and setting: the entry for `CCCCCCCCCC(=O)O` is “inactive”; for `COCC(C)OCC(C)OCC(C)O` (stereo not given) it is “inactive”. The same measure, in the same setting: the entry for `CO[C@H]1/C=C/O[C@@]2(C)Oc3c(C)c(O)c4c(O)c(c(/C=N/N5CCN(C)CC5)c(O)c4c3C2=O)NC(=O)/C(C)=C\C=C\[C@H](C)[C@H](O)[C@@H](C)[C@@H](O)[C@@H](C)[C@H](OC(C)=O)[C@@H]1C` is “inactive”; for `CC(O)CC(C)(C)O` (stereo not given) it is “inactive”; for `CCOC(=O)O[C@H](C)OC(=O)c1ccc2c(c1)cc(C(=O)NC1CCN(C(C)C)CC1)n2Cc1cc(-c2ccc(Cl)s2)on1` it is “inactive”.

On to `C[C@]12CC[C@@H]3c4ccc(O)cc4CC[C@H]3[C@@H]1CC[C@H]2O`, for which the compound was classed as inactive. On to `CCCCOC(=O)CC(CC(=O)OCCCC)(OC(C)=O)C(=O)OCCCC`, for which the result was inactive.

Take `O=c1c(-c2ccc(O)cc2)coc2cc(O)cc(O)c12`: the result was inactive.

`CN1C(=O)CC[C@H]1c1cccnc1`: the compound was classed as inactive. The same measure, in the same setting: then `CC(C)(C)c1cc(/C=C2\SC(N)=NC2=O)cc(C(C)(C)C)c1O`, with “inactive”; and `Cc1cccc2ccccc12`, with “inactive”. Take `O=CCCCC=O`: the compound was classed as inactive. Still for that read-out and setting: then `CCCC(=O)OCCC(C)C`, with “inactive”. Still for that read-out and setting: the entry for `Cc1ccc(C(C)C)cc1` is “inactive”. With `O=C1CCC(C2CCCCC2)CC1`, the result was inactive. Take `Cc1occc1C(=O)Nc1ccc(C(=O)N2CCC(F)(F)/C(=C\C(=O)N3CCC(N4CCCCC4)CC3)c3ccccc32)cc1`: the compound was classed as inactive. Turning to `OC12N=C(c3ccccc3)SC1Cc1cc(Cl)ccc12` (stereo not given), the AC50 was 44.5 µM (active).
